Source: PubChem
MITF inh – human MITF inhibition, primary screen | AlphaScreen MITF homodimerization, bead proximity signal | 650,000 compounds, 0.91% hits | inhibition, % at 2.6 µM | O75030; in the data active means inhibition above about 50%;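 further: 0% = vehicle wells with protein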
TEAD-YAP block – TEAD-YAP interaction inhibition; HEK-TIYL cells, TEAD-Gal4/YAP UAS-luciferase luminescence; inhibition, % at 9.12 µM; 640,000 compounds, 1.4% hits; in the data active means inhibition above about 32%;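 further: 0% = median of test compound wells and 100% = reference inhibitor wells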
FBW7 act – activators of human E3 ligase FBW7. Q969H0. 650,000 compounds, 0.13% hits. normalized activity (activation), % at 26.1 µM. AlphaScreen FBW7–phospho-cyclin E peptide binding, activator screen; in the data active means normalized activity above about 1.9%;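 further: purified mutant Fbw7 with reduced substrate affinity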
GPR151 ag – human GPR151 activation | Q8TDV0 | PathHunter beta-arrestin GPR151 cells, luminescence | activation, % at 11.2 µM | 650,000 compounds, 1% hits | AID 1508602; in the data active means activation above about 4.9%;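 further: 0% = median of compound wells and 100% = cells with positive control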
Target sequence (Q8TDV0 whole entry, looked up): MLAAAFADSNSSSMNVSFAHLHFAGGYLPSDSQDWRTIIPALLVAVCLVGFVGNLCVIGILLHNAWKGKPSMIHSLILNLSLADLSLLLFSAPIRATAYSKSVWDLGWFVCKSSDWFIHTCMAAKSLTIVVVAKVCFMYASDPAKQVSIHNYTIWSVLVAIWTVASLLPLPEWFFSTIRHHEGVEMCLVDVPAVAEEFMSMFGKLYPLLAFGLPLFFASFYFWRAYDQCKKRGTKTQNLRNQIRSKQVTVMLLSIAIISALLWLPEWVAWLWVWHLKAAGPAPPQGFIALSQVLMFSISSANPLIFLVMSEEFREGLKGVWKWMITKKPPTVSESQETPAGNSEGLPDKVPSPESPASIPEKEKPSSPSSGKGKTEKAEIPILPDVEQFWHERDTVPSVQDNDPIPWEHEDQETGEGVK
MITF confirm – confirmation of human MITF inhibitors; shares compounds with MITF inh; AlphaScreen MITF homodimerization, biotin/His-MITF beads; inhibition, % at 2.6 µM; 4,700 compounds, 16% hits;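 active means inhibition above a cutoff derived from the DMSO control wells, cut at about 28% in these data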;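 further: 0% = MITF dimer wells with DMSO only; inhibitors lower the bead chemiluminescence by keeping MITF from dimerizing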
AS interf DR – AlphaScreen optical interference, dose response counter-screen | IC50, µM | AlphaScreen optical interference counterscreen, cell-free | 480 compounds, 6% hits | shares compounds with MITF inh | AID 1259373; call rule not given here
AS interf ctr – AlphaScreen optical interference, counter-screen; 4,700 compounds, 7.6% hits; inhibition, % at 2.6 µM; AID 1259376; shares compounds with MITF inh; LysRS AlphaScreen counterscreen, signal interference, triplicate;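 active means inhibition above a cutoff derived from the DMSO control wells, cut at about 30% in these data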
Active calls of the source: *. Only some compounds are listed: those with a hit (about 3.4% of all), similar ones and a draw of the others.

Screening Cc1cc(OCCOCCN2CCN(C)CC2)cc(C(C)C)c1 returned MITF inh 31.7, TEAD-YAP block 4.5, FBW7 act -0.2 and GPR151 ag 0.1.
For CCOC(=O)CSc1nnnn1-c1ccccc1OCC the results were MITF inh 7.8, TEAD-YAP block -4.6, FBW7 act 0.1 and GPR151 ag 1.0.
For COCCN1C(=O)c2ccc(C(=O)Nc3cccc(C(=O)O)c3)cc2C1=O the results were MITF inh 1.4, TEAD-YAP block -8.7, FBW7 act 0.0 and GPR151 ag -8.6.
Cc1ccc2ccc(C(Nc3ccccn3)c3cccc(O)c3)c(O)c2n1 (stereo unspecified) was read as MITF inh 3.0, TEAD-YAP block 8.0, FBW7 act 0.0 and GPR151 ag -0.1.
CN1CCN(CCCOc2cc(Cl)ccc2Cl)CC1 was read as MITF inh 6.7, TEAD-YAP block -11.0, FBW7 act 0.1 and GPR151 ag -1.6.
Cn1c(=O)c2c(ncn2CC(=O)N/N=C/c2ccccc2F)n(C)c1=O was read as MITF inh -1.5, TEAD-YAP block 2.0, FBW7 act 0.2 and GPR151 ag -0.1.
Screening Cn1c(Nc2nc(NCCO)c3ncn(-c4ccsc4)c3n2)nc2ccccc21 returned MITF inh 4.1, TEAD-YAP block 14.1, FBW7 act -0.3 and GPR151 ag -2.6.
`COCCN1C(=O)c2ccc(C34CC5CC(CC(C5)C3)C4)cc2C1=O` gave MITF inh 21.5, TEAD-YAP block -14.4, FBW7 act 0.7 and GPR151 ag -1.6.
COc1ccc(CN2CCN(CCOc3ccccc3)CC2)c(OC)c1OC was read as MITF inh 71.5*, TEAD-YAP block 0.3, FBW7 act 0.0, GPR151 ag -0.8, MITF confirm 1.9 and AS interf ctr 9.5.
Screening Cc1ccc(-c2noc(-c3ccco3)n2)cc1 returned MITF inh -0.1, TEAD-YAP block -6.9, FBW7 act -0.2 and GPR151 ag -5.0.
Screening NC(=O)C1CCN(CC(=O)NCCc2ccccc2)CC1 returned MITF inh 56.7*, TEAD-YAP block 3.0, FBW7 act 0.1, GPR151 ag 4.7, MITF confirm -3.8 and AS interf ctr -4.0.
`O=C(c1ccncc1)N1CCN(C2CCCCCC2)CC1` gave MITF inh 81.7*, TEAD-YAP block -1.3, FBW7 act -0.2, GPR151 ag 1.6, MITF confirm -2.1 and AS interf ctr -0.1.
`O=C(CC1(O)C(=O)Nc2ccc([N+](=O)[O-])cc21)c1ccccc1` (stereo unspecified) gave MITF inh 68.7*, TEAD-YAP block 0.8, FBW7 act 0.0, GPR151 ag 2.6, MITF confirm -2.6 and AS interf ctr -2.8.
CCC(=O)OC(CC(=O)O)C[N+](C)(C)C (stereo unspecified) was read as MITF inh -1.4, FBW7 act 0.1 and GPR151 ag 2.8.
`O=C(CNCc1ccccn1)Nc1ccc([N+](=O)[O-])cc1C(=O)Nc1ccccc1F` gave MITF inh 75.1*, TEAD-YAP block -7.5, FBW7 act -1.9, GPR151 ag -1.9, MITF confirm 17.9 and AS interf ctr 24.0.
`CC(=O)Nc1nonc1-c1nc2ccccc2n1Cc1c(F)cccc1Cl` gave MITF inh 2.9, TEAD-YAP block -6.1, FBW7 act -0.2 and GPR151 ag -0.5.
For c1cn(-c2ccc(Nc3nc4ncnc(Nc5ccc(N6CCOCC6)cc5)c4[nH]3)cc2)cn1 the results were MITF inh -5.0, TEAD-YAP block 31.3, FBW7 act -0.3 and GPR151 ag -3.5.
For Cc1ccc(-c2cc(C(=O)Nc3nncs3)c3cc(Br)ccc3n2)o1 the results were MITF inh 6.0, TEAD-YAP block 0.4, FBW7 act -0.2 and GPR151 ag -1.5.
`O=C1N(CC2CC2)CCN1c1ccc(C(F)(F)F)cn1` gave MITF inh 54.9*, TEAD-YAP block -50.7, FBW7 act 0.5, GPR151 ag 0.6, MITF confirm 6.0 and AS interf ctr 14.0.
`OCCN1CCN(c2cc(-c3ccccc3)c3ccccc3n2)CC1` gave MITF inh 76.0*, TEAD-YAP block 1.7, FBW7 act 0.0, GPR151 ag -1.4, MITF confirm 5.6 and AS interf ctr 10.5.
Cc1c2nc3ccccc3c-2c2c(n1O)CC(C)(C)C/C2=N\O was read as MITF inh 15.6, TEAD-YAP block 9.1, FBW7 act -0.3 and GPR151 ag -0.5.
COc1ccccc1CN1CCC(N2CCN(c3ccccc3)CC2)CC1 was read as MITF inh 67.5*, TEAD-YAP block -6.3, FBW7 act -0.2, GPR151 ag 0.3, MITF confirm -5.1 and AS interf ctr -4.8.
Screening CCOc1cc(CN2CCN(Cc3cc(OC)ccc3OC)CC2)ccc1OC returned MITF inh 57.7*, TEAD-YAP block 5.4, FBW7 act 0.0, GPR151 ag 0.6, MITF confirm 7.6 and AS interf ctr 10.3.
CS(=O)(=O)N1CCN(c2ccc(-c3ccccn3)nn2)CC1 was read as MITF inh 87.4*, TEAD-YAP block -24.6, FBW7 act -1.1, GPR151 ag -3.4, MITF confirm 107.3* and AS interf ctr 100.6*.
`C=CCc1cc(OC)ccc1OCCN(C)C` gave MITF inh 63.3*, TEAD-YAP block 12.7, FBW7 act -0.2, GPR151 ag 1.5, MITF confirm 2.5 and AS interf ctr 9.9.
`CCOC(=O)c1[nH]c(CN2CCOCC2)c(C(C)=O)c1C` gave MITF inh -1.5, TEAD-YAP block -5.4, FBW7 act -0.1 and GPR151 ag -0.3.
CCc1cc2c(=O)c(Oc3ccc(OC)cc3)c(C)oc2cc1O was read as MITF inh 1.0, TEAD-YAP block -11.2, FBW7 act -0.2 and GPR151 ag 0.5.
Screening COc1cccc(C(=O)N2CCN(Cc3ccc(Br)cc3)CC2)c1 returned MITF inh 61.3*, TEAD-YAP block 8.2, FBW7 act -0.2, GPR151 ag -0.1, MITF confirm 20.9 and AS interf ctr 9.1.
CC1=CC2=NC(=O)/C(=C\c3ccc(N(C)C)cc3)C(=N)N2O1 was read as MITF inh -3.0, TEAD-YAP block 0.4, FBW7 act -0.2 and GPR151 ag -1.1.
`O=C(Nc1sc2c(c1C(=O)N1CCCCC1)CCCCC2)c1ccccc1F` gave MITF inh 1.4, TEAD-YAP block 5.3, FBW7 act -0.1 and GPR151 ag -0.2.
For COc1ccc(CN2CCN(C(=O)c3ccco3)CC2)cc1Br the results were MITF inh 53.2*, TEAD-YAP block -3.0, FBW7 act -0.2, GPR151 ag -0.9, MITF confirm 3.0 and AS interf ctr 12.9.
For CN1CCC(N(C)Cc2ccc(Cl)cc2)CC1 the results were MITF inh 52.7*, TEAD-YAP block -11.2, FBW7 act -0.1, GPR151 ag 1.4, MITF confirm -4.7 and AS interf ctr -0.3.
